Reference: PubChem BioAssay AID493240 (Broad Institute, 2011)
The whole screen tested about 1,300 compounds, of which about 270 (21%) were called active. The rule behind the calls is not given here. A selection follows. Results with a measured potency or affinity are listed apart.

Test: SK-MEL-5 parental cell viability loss, dose response, orthogonal assay for MITF inhibitor project, CellTiter-Glo, cherry-picked, set 3 (AID 493240)
Conditions: SK-MEL-5 viability, ATP luminescence (CellTiter-Glo), 24 h; series mostly up to 35 µM

Q: For `COc1cccc(/C=C/C(=O)c2ccc3c(c2)OCCO3)c1OC`, which outcome is on record?
A: The outcome was “inactive”.

Q: For `O=C(/C=C/c1ccc2c(c1)OCCO2)c1ccccc1`, which outcome is on record?
A: The outcome was “inactive”.

Q: For `O=C(Nc1nc2ccsc2c(=O)s1)C1CCC1`, which outcome is on record?
A: The outcome was “inactive”.

Q: With `O=C(Nc1ccccc1Cl)c1cc(=O)c2ccccc2o1` as the molecule, how does the outcome read?
A: Its outcome is “inactive”.

Q: With `Cc1ccc(-c2noc(CN3CCCCC3)n2)cc1` as the molecule, how does the outcome read?
A: The outcome was “inactive”.

Q: With `Cc1cc(C)c2c(N)c(C(=O)N/N=C/c3cccnc3)sc2n1` as the molecule, how does the outcome read?
A: Its outcome is “inactive”.

Q: With `Cc1nc2ccc(NC(=O)c3ccco3)cc2nc1C` as the molecule, how does the outcome read?
A: The outcome was “inactive”.

Q: For `COc1cccc(/C=N/NC(=O)c2cccs2)c1`, which outcome is on record?
A: The outcome was “inactive”.

Q: For `CC1Cc2cc(-c3csc(N)n3)ccc2O1` (stereo unspecified), which outcome is on record?
A: Its outcome is “inactive”.

Q: With `CCCCOc1ccc(-c2ncc([N+](=O)[O-])cn2)cc1` as the molecule, how does the outcome read?
A: Its outcome is “inactive”.

Q: Which outcome does the source give for `COC(=O)CSC1=C(C#N)C(=O)NC(c2ccccc2)S1` (stereo unspecified) here?
A: The outcome was “inactive”.

Q: Which outcome does the source give for `COc1nc(NC2CCCCC2)nc(NC(C)(C)C)n1` here?
A: Its outcome is “inactive”.

Q: For `Cc1ccc2nc(Cc3ccc(N)cc3)oc2c1`, which outcome is on record?
A: Its outcome is “inactive”.

Q: For `Cc1nc(NC(=O)/C=C/c2ccccc2)n[nH]1`, which outcome is on record?
A: Its outcome is “inactive”.

Q: For `CCCc1ccc(-c2ccc(/C=C/C(=O)O)cc2)nc1`, which outcome is on record?
A: The outcome was “inactive”.

Q: With `[2H]C(CCOS(N)(=O)=O)c1ccc(C(C)(C)C)cc1` (stereo unspecified) as the molecule, how does the outcome read?
A: Its outcome is “inactive”.

Q: Which outcome does the source give for `CC(=O)N(C1CC(C)C(C#N)(C#N)C1(C#N)C#N)N(C)C` (stereo unspecified) here?
A: Its outcome is “inactive”.

Q: Which outcome does the source give for `O=C(CC(=O)c1ccccc1)Nc1ccccn1` here?
A: Its outcome is “inactive”.

Q: For `Cc1cccnc1NC(=O)NC(=O)c1ccc(C(C)(C)C)s1`, which outcome is on record?
A: Its outcome is “inactive”.

Q: With `COc1ccc(NC(=O)c2cc3ccccc3oc2=O)c(OC)c1` as the molecule, how does the outcome read?
A: The outcome was “inactive”.

Q: Which outcome does the source give for `NNC(=O)Cn1c(SCc2ccccc2)nc2ccccc21` here?
A: The outcome was “inactive”.

Q: Which outcome does the source give for `CCCCOc1ccc(-c2nnn(C(C)(C)C(=O)OC)n2)cc1` here?
A: Its outcome is “inactive”.

Q: With `CCSc1nnc(NC(=O)C2CCCCC2)s1` as the molecule, how does the outcome read?
A: Its outcome is “inactive”.

Q: For `COCc1cc(C)nc2sc(C(=O)Nc3ccc(OC)cc3)c(N)c12`, which outcome is on record?
A: The outcome was “inactive”.

Q: For `CCN(CC)c1ccc(/C=N/NC(=O)c2cccc(S(=O)(=O)N3CCOCC3)c2)c(O)c1`, which outcome is on record?
A: Its outcome is “inactive”.

Q: Which outcome does the source give for `O=C(N/N=C\c1ccc([N+](=O)[O-])o1)C1COc2ccccc2O1` (stereo unspecified) here?
A: The outcome was “inactive”.

Q: Which outcome does the source give for `Clc1ccc(-c2noc(CN3CCOCC3)n2)cc1` here?
A: Its outcome is “inactive”.

Q: With `COc1ccc(-c2cc(-c3ccccc3)c(C#N)c(S(C)=O)n2)cc1` (stereo unspecified) as the molecule, how does the outcome read?
A: The outcome was “inactive”.

Q: For `COc1ccc(-c2nc3n(c2C)Cc2ccccc2-3)cc1`, which outcome is on record?
A: Its outcome is “inactive”.

Q: For `CC(C)(C)c1ccc(C(=O)Nc2sc3c(c2C(=O)O)CCC3)cc1`, which outcome is on record?
A: The outcome was “inactive”.

Q: With `Cc1ccc(-n2ncc3c(SCC(N)=O)ncnc32)cc1C` as the molecule, how does the outcome read?
A: Its outcome is “inactive”.

Q: With `CC(/C=C1\SC(=O)N(CCCC(=O)O)C1=O)=C\c1ccccc1` as the molecule, how does the outcome read?
A: Its outcome is “inactive”.

Q: Which outcome does the source give for `Cc1cc(C)n(CCC(=O)N/N=C/c2c(O)ccc3ccccc23)n1` here?
A: The outcome was “inactive”.

Q: With `COc1ccc2nc(N3CCN(C(=O)c4ccc([N+](=O)[O-])o4)CC3)sc2c1` as the molecule, how does the outcome read?
A: Its outcome is “inactive”.

Q: With `Cc1cccc(NC(=O)CNC(=O)Cn2ncc(Cl)c(Cl)c2=O)c1C` as the molecule, how does the outcome read?
A: The outcome was “inactive”.

Q: With `C/C(=N\Nc1nccnc1Cl)c1ccc(O)c(C)c1` as the molecule, how does the outcome read?
A: Its outcome is “inactive”.

Q: For `CCOC(=O)c1c(C)[nH]c(C)c1C(=O)COC(=O)c1ccc([N+](=O)[O-])s1`, which outcome is on record?
A: Its outcome is “inactive”.

Q: With `O=C(c1ccc([N+](=O)[O-])s1)N1CCCc2ccccc21` as the molecule, how does the outcome read?
A: The outcome was “inactive”.

Q: For `CCOC(=O)C(=Cc1ccc(-n2ccnc2)cc1)C(=O)OCC`, which outcome is on record?
A: Its outcome is “inactive”.

Q: For `NC(=O)C1CCN(C2=C(NS(=O)(=O)c3ccc(Br)cc3)C(=O)c3ccccc3C2=O)CC1`, which outcome is on record?
A: Its outcome is “inactive”.

Q: Which outcome does the source give for `Cc1ccc(C(CNS(=O)(=O)c2ccc(Br)cc2)N2CCN(C)CC2)cc1` (stereo unspecified) here?
A: The outcome was “inactive”.

Q: For `Cc1cc(N2CCOCC2)ccc1/C=C\[N+](=O)[O-]`, which outcome is on record?
A: The outcome was “inactive”.

Q: With `COc1cc2c(c(OC)c1OC)-c1ccc(N(C)CC(OC)OC)c(=O)cc1[C@@H](NC(C)=O)CC2` as the molecule, how does the outcome read?
A: Its outcome is “inactive”.

Q: For `Nc1ccc2c(c1)OC1(CCCC1)O2`, which outcome is on record?
A: The outcome was “inactive”.

Q: Which outcome does the source give for `COc1cc(OC)cc(C(=O)N[C@H](C(=O)Nc2nc3ccccc3[nH]2)C(C)C)c1` here?
A: The outcome was “inactive”.

Q: Which outcome does the source give for `CN(C)C1CCN(Cc2cc(COCc3ccccc3)c3cccnc3c2O)C1` (stereo unspecified) here?
A: Its outcome is “inactive”.

Q: Which outcome does the source give for `Oc1c(CN2CCCC2)cc(COCc2ccccc2)c2cccnc12` here?
A: Its outcome is “inactive”.

Q: With `COc1cccc(NC(=O)c2cc3c(=O)n4ccccc4nc3n(CC(C)C)c2=N)c1` as the molecule, how does the outcome read?
A: The outcome was “inactive”.

Q: Which outcome does the source give for `Cc1ccc(NC(=O)c2cc3cccc([N+](=O)[O-])c3[nH]2)cc1` here?
A: Its outcome is “inactive”.

Q: For `CCN=c1scc(-c2ccco2)n1/N=C/c1ccc(O)cc1`, which outcome is on record?
A: The outcome was “inactive”.

Q: With `CC(C)CC(=O)/C=C/n1c(=S)oc2ccccc21` as the molecule, how does the outcome read?
A: Its outcome is “inactive”.

Q: Which outcome does the source give for `CCC(=O)Nc1cc2nn(-c3ccc(C)cc3)nc2cc1C` here?
A: The outcome was “inactive”.

Q: Which outcome does the source give for `Cc1cc(N2CCOCC2)n2ncc(-c3ccccc3Cl)c2n1` here?
A: The outcome was “inactive”.

Q: For `O=C(CCl)N(Cc1cc(=O)[nH]c2ccccc12)c1ccccc1`, which outcome is on record?
A: The outcome was “inactive”.

Q: With `CCNc1nc(N)c(C(=O)c2ccc(Cl)s2)s1` as the molecule, how does the outcome read?
A: The outcome was “inactive”.

Q: Which outcome does the source give for `CN(C)c1ccc(CNc2ccccn2)cc1` here?
A: Its outcome is “inactive”.

Q: Which outcome does the source give for `CN(C)c1ccc(NC(=S)c2ccccn2)cc1` here?
A: The outcome was “inactive”.

Q: For `O=C1c2ccccc2C(=O)c2c1ncn2-c1ccccc1`, which outcome is on record?
A: Its outcome is “inactive”.

Q: For `Cc1c(/C=C/C(=O)c2ccc(Cl)s2)cnn1C`, which outcome is on record?
A: Its outcome is “inactive”.

Q: For `CC1CN(N=Cc2ccc([N+](=O)[O-])o2)C(=N)O1` (stereo unspecified), which outcome is on record?
A: The outcome was “inactive”.

Q: With `C#Cc1cccc(NC(=O)CSc2nnc(-c3ccc(C(F)(F)F)cn3)o2)c1` as the molecule, how does the outcome read?
A: Its outcome is “inactive”.

Q: Which outcome does the source give for `Cc1nc(NCCOc2ccccc2)sc1C(=O)Nc1ccccc1` here?
A: The outcome was “inactive”.

Q: For `COc1ccc(NC(=O)c2cc(-c3ccccc3Cl)on2)cc1`, which outcome is on record?
A: Its outcome is “inactive”.

Q: For `CCOC(=O)c1sc(-c2ccccc2)cc1N`, which outcome is on record?
A: The outcome was “inactive”.

Q: For `CCOC(=O)c1cnc2c(ccc3ccccc32)c1N`, which outcome is on record?
A: The outcome was “inactive”.

Q: For `Cc1cc(/C(N)=N/OC(=O)Nc2ccc(Cl)cc2)no1`, which outcome is on record?
A: Its outcome is “inactive”.

Q: With `COc1ccc(NCc2nc3ccccc3n2C)cc1` as the molecule, how does the outcome read?
A: The outcome was “inactive”.

Q: Which outcome does the source give for `CC(=O)c1cccc(Nc2nc(-c3cccnc3)cs2)c1` here?
A: The outcome was “inactive”.

Q: For `CN1C/C(=C/c2cccnc2)C(=O)/C(=C/c2cccnc2)C1`, which outcome is on record?
A: Its outcome is “inactive”.

Q: Which outcome does the source give for `CC(C)N1C/C(=C/c2cccnc2)C(=O)/C(=C/c2cccnc2)C1` here?
A: Its outcome is “inactive”.

Q: For `C=CCn1c(C)cc(C(=O)Cn2ncc(Cl)c(Cl)c2=O)c1C`, which outcome is on record?
A: Its outcome is “inactive”.

Q: Which outcome does the source give for `O=C(NC1=NCCS1)C1COc2ccccc2O1` (stereo unspecified) here?
A: The outcome was “inactive”.

Q: For `COc1cc2ccccc2cc1C(=O)Nc1ccc(N2CCN(C)CC2)cc1`, which outcome is on record?
A: Its outcome is “inactive”.

Q: With `Cc1c(C(=O)N(CCO)Cc2ccccc2)oc2c(F)cccc12` as the molecule, how does the outcome read?
A: Its outcome is “inactive”.

Q: For `COc1c(C)cccc1C(=O)Nc1ccc(N2CCN(S(C)(=O)=O)CC2)cc1`, which outcome is on record?
A: The outcome was “inactive”.

Q: Which outcome does the source give for `CCC1CCCCN1CCCNC(=O)c1cn(CC)c2ccc(S(=O)(=O)N(C)C3CCCCC3)cc2c1=O` (stereo unspecified) here?
A: Its outcome is “inactive”.
